# Data published in PubChem BioAssay (NCATS).
# Several values for one entry are separate records, joined by “and”; a condition that tells them apart may be missing. Equal values may be shown once. A number with no mark means an inactive call. Records with an inconclusive call do not appear. Activity calls are given as the source filed them. Unless noted, the call rests on the fitted dose curve; in most records, active means well fitted curve in either direction with a large enough effect (not every such curve was filed as active); inconclusive means small, poorly fitted or top-dose-only effect, or another doubt; inactive means flat fitted curve, though single readings scatter.
# Legend:
# [1] = biological target: Cytochrome P450 1A2 (Homo sapiens) (UniProt P05177); test: p450-cyp1a2 (AID 410; calls by dose curve; further: potency means the concentration at half of the fitted maximal effect;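 on activity change, negative = inhibition: -100% = full effect of reference inhibitor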)
# Chain of Cytochrome P450 1A2 (Homo sapiens) (P05177 whole entry, looked up): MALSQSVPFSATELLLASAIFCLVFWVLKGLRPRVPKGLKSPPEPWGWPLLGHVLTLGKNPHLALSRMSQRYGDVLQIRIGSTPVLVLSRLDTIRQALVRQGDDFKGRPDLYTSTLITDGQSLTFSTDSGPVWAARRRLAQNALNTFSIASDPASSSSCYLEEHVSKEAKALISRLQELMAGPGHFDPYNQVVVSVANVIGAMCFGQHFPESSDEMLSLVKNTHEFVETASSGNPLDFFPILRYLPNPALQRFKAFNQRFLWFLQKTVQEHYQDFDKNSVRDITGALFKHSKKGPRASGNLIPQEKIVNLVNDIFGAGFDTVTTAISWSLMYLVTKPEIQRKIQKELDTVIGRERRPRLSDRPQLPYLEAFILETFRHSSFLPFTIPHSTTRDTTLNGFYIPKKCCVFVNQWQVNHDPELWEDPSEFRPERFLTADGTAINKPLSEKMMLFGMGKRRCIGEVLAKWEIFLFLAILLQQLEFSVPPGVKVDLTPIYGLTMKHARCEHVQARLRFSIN
# How it was run: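 Inhibition was calculated relative to 57 uM furafylline (full inhibition). The reaction used human CYP1A2 at 20nM with Luciferin-ME at its Km, 100uM, driven by an NADPH-regenerating system for 60 min at room temperature.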
# [2] = Stat Signaling Pathway (AID 446);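 further: ME-180 cervical cancer cells given 40 pM IL-6 alongside compound; SIE-controlled beta-lactamase reporter measured as 460/530 nm FRET emission ratio; on the % scale 0 is the no-effect control and ±100 the full control effect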
# How it was run: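 IL-6/STAT signaling read in ME-180 cells via an SIE beta-lactamase reporter. Stimulus was 40 pM IL-6 (its AC50) for 5 hrs, so both activation and inhibition register.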
# [3] = biological target: Glucocorticoid receptor (Homo sapiens) (UniProt P04150); test: GR-GFP Redistribution (AID 450;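 active means compounds whose dose series gives a full or clear partial fitted curve of increased nuclear translocation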; further: potency means the concentration at half of the fitted maximal effect); conditions: U2OS GR-GFP nuclear translocation, laser cytometry, 2 h
# Chain of Glucocorticoid receptor (Homo sapiens) (P04150 whole entry, looked up): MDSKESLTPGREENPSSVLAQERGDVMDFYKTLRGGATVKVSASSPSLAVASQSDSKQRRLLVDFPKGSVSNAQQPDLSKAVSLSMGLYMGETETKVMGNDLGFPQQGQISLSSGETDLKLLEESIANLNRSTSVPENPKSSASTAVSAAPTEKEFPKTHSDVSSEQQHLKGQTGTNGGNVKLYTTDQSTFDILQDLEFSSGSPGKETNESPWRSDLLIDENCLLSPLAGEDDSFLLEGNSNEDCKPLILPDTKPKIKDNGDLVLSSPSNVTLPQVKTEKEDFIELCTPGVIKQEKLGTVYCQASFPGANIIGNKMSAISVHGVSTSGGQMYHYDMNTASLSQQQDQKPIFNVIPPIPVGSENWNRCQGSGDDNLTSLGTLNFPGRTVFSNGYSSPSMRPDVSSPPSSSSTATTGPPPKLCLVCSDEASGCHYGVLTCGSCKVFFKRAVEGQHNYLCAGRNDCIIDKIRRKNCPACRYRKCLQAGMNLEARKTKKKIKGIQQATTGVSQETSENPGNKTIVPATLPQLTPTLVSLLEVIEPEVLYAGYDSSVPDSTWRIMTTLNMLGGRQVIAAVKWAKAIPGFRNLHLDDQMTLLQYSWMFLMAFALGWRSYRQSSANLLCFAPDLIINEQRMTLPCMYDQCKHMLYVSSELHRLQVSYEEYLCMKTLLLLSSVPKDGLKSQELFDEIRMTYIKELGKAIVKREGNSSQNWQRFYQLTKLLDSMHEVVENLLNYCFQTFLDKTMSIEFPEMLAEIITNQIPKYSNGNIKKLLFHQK
# [4] = Cell Viability - Jurkat (AID 426;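 active means dose-dependent loss of cell ATP signal giving a full or clear fitted curve, ranked by lower potency value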;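 further: potency means the concentration at half of the fitted maximal effect; cells exposed to compound for 40 hours at 37 °C before ATP read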); conditions: qHTS
# How it was run: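 Seed 5000 Jurkat E6-1 cells/well; add compound; incubate 40 hr at 37 °C; add CellTiter-Glo; wait 20 min at room temperature; read luminescence. Fit concentration-response with Hill equation for AC50.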
# [5] = Cell Viability - Hek293 (AID 427;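 active means compounds whose dose-response curve shows a full or clear partial loss of cell viability, called from curve shape rather than a numeric limit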;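 further: potency means the concentration at half of the fitted maximal effect; cells exposed to compound for 40 hours at 37 °C before reading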); conditions: qHTS
# How it was run: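 AC50 values derive from Hill-modelled concentration-response of ATP-based luminescence, normalized between DMSO-only and 100 uM tamoxifen controls. Cells were exposed in complete culture medium for 40 hr at 37 °C before detection.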
# [6] = Cell Viability - HepG2 (AID 433; calls by dose curve;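 further: potency means the concentration at half of the fitted maximal effect; cells exposed to compound for 40 hours; potency for ATP loss meaning cytotoxicity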); conditions: qHTS
# How it was run: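 HepG2 cells, 1500 per well, treated 40 hr at 37 °C in complete medium; viability from intracellular ATP by CellTiter-Glo luminescence. Normalized to DMSO and 100 uM tamoxifen; AC50 from Hill fit of qHTS concentration-response.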
# [7] = Cell Viability - MRC5 (AID 434; calls by dose curve;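 further: potency means the concentration at half of the fitted maximal effect; cells exposed to compound for 40 hours at 37 °C; potency reflects cytotoxicity seen as loss of intracellular ATP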); conditions: MRC5 lung fibroblast viability, qHTS
# How it was run: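 qHTS cytotoxicity in human lung fibroblast MRC5 cells; 40 hr treatment, 37 °C; cellular ATP by luciferase luminescence; DMSO = 0%, 100 uM tamoxifen = 100% inhibition; Hill-fit AC50.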
# [8] = Cell Viability - BJ (AID 421; calls by dose curve;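 further: potency means the concentration at half of the fitted maximal effect; cells exposed to compound for 40 hours at 37 °C before readout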); conditions: BJ fibroblast viability, qHTS
# How it was run: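 Quantitative HTS: ATP depletion in BJ cells after 40 hr compound exposure in complete culture medium, detected with CellTiter-Glo; AC50 from standard Hill fits.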
# [9] = NFAT Signaling Pathway (AID 444); conditions: Jurkat NFAT-bla M1, carbachol, beta-lactamase ratio, 5 h; at 17.2 µM (top of the series);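 further: carbachol stimulus at about its EC50 of 1 µM final; on the % scale 0 is the no-effect control and ±100 the full control effect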
# How it was run: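 Read-out: CCF4 FRET ratio (460 nm/530 nm) after 1 h RT dye loading, used for %activity and AC50 from titration series. Cells: Jurkat NFAT-β-lactamase/M1 line, treated with compound plus 1 uM carbachol for 5 h, 37 °C.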
smiles,measurement,setting,value
CCCCc1ccc2nc(NC(=O)OC)[nH]c2c1,Potency,[1],0.501 µM (active)
same,outcome,[2],inactive
CC(=O)N1CCN(c2ccc(OC[C@H]3CO[C@](Cn4ccnc4)(c4ccc(Cl)cc4Cl)O3)cc2)CC1,Potency,[3],> 46 µM
CCN(CC)CCOc1ccc(Cc2ccccc2)cc1,Potency,[1],12.6 µM (active)
same,Potency,[3],> 46 µM
COc1cc(OC)c(C(=O)CCCN2CCCC2)c(OC)c1,outcome,[2],inactive
same,Potency,[3],> 20.6 µM
CN(C)c1ccc2nc3ccc(=[N+](C)C)cc-3sc2c1,Potency,[4],14.2 µM (active)
same,Potency,[5],35.6 µM (active)
same,Potency,[6],4.17 µM (active)
same,Potency,[7],37.8 µM (active)
O=C(NCCO[N+](=O)[O-])c1cccnc1,Potency,[1],inactive
same,Potency,[3],> 46 µM
COc1cc2nc(N3CCN(C(=O)C4CCCO4)CC3)nc(N)c2cc1OC (stereo unspecified),outcome,[2],inactive
same,Potency,[3],> 20.6 µM
CN(C)CCCC1(c2ccc(F)cc2)OCc2cc(C#N)ccc21 (stereo unspecified),outcome,[2],inactive
same,Potency,[3],> 20.6 µM
NS(=O)(=O)c1cc(C(=O)O)c(NCc2ccco2)cc1Cl,Potency,[8],> 92 µM
same,Potency,[4],> 92 µM
same,Potency,[5],> 92 µM
same,Potency,[6],> 92 µM
same,Potency,[7],> 92 µM
same,"activity change, negative = inhibition",[9],-8.48%
same,outcome,[2],inactive
Cc1cccc(CN2CCN(C(c3ccccc3)c3ccc(Cl)cc3)CC2)c1 (stereo unspecified),outcome,[2],inactive
same,Potency,[3],> 20.6 µM
COC(=O)C1=C(C)NC(C)=C(C(=O)OC(C)C)C1c1cccc2nonc12 (stereo unspecified),Potency,[1],31.6 µM (active)
same,Potency,[3],> 46 µM
CC(C)(S)[C@@H](N)C(=O)O,outcome,[2],inactive
same,Potency,[3],> 20.6 µM
CCOC(=O)C1=C(O)C(=O)N(Cc2ccccc2)C1,Potency,[1],1 µM (active)
same,Potency,[3],> 46 µM
Nc1nc(Cl)nc2c1ncn2[C@H]1C[C@H](O)[C@@H](CO)O1,"activity change, negative = inhibition",[9],16.6% and 27.4%
same,outcome,[2],inactive
same,Potency,[3],> 20.6 µM
Nc1cc(C(Cl)=C(Cl)Cl)c(S(N)(=O)=O)cc1S(N)(=O)=O,"activity change, negative = inhibition",[9],-0.14%
same,outcome,[2],inactive
same,Potency,[3],> 20.6 µM
CC(C)Oc1ccc2c(=O)c(-c3ccccc3)coc2c1,"activity change, negative = inhibition",[9],5.32%
same,outcome,[2],inactive
same,Potency,[3],> 20.6 µM
O=C(NCC1CCCCN1)c1cc(OCC(F)(F)F)ccc1OCC(F)(F)F (stereo unspecified),"activity change, negative = inhibition",[9],-8.46%
same,outcome,[2],inactive
Cc1cc(C2CCCCC2)n(O)c(=O)c1,Potency,[1],15.8 µM (active)
same,outcome,[2],inactive
same,Potency,[3],> 20.6 µM
